Some test systems named below: NCI-H23 lung; NCI-H226 lung; NCI-H322M lung; HOP-62 NSCLC; NCI-H460 lung; HOP-92 NSCLC; NCI-H522 lung; A549/ATCC NSCLC; 786-0 renal; COLO 205 colon; DU-145 prostate; K-562 leukemia; MALME-3M melanoma; MDA-MB-231 breast; RXF 393 renal; SF-268 CNS; SF-295 CNS; SF-539 CNS; UACC-257 melanoma; M14 melanoma.
What all share (assay): NCI-60 one-dose screen, 48 h (100 = growth as untreated, 0 = no growth, -100 = all killed)

The structures appear in SMILES notation. Where “and” joins values, the source holds several entries; their conditions need not be identical. Equal entries are not always repeated. The panel holds about 83,000 compounds, 20% with a hit somewhere; the sample as a whole holds those more often.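 Compound tested at a single concentration for 48 hours in 96-well plates; a percent growth value below 10 was scored as active.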 A number with no mark means an inactive call. Calls of active or inactive are those of the source.

Regarding `S=C(SSC(=S)N1CCCCC1)N1CCCCC1`, the growth with NCI-H23 lung (10 µM) was 101%; in the experiment on NCI-H23 lung (100 µM), -5.33% (active); with NCI-H226 lung (10 µM), 104%; in the experiment on NCI-H226 lung (100 µM), 10.4%; in the experiment on NCI-H322M lung (10 µM) it was 102%; in the experiment with NCI-H322M lung (100 µM) it was 32%. In addition, the growth is 110% with HOP-62 NSCLC (10 µM); 37.6% in the experiment with HOP-62 NSCLC (100 µM); 91.9% in the experiment with NCI-H460 lung (10 µM); -2.57% (active) in the experiment on NCI-H460 lung (100 µM); 101% in the experiment with HOP-92 NSCLC (10 µM); 9.88% (active) with HOP-92 NSCLC (100 µM). For the same compound, the growth in the experiment on NCI-H522 lung (10 µM) was 87%; in the experiment on NCI-H522 lung (100 µM), -44.2% (active); in the experiment on A549/ATCC NSCLC (10 µM) it was 93.3%; in the experiment with A549/ATCC NSCLC (100 µM), 26.1%; in the experiment with 786-0 renal (10 µM), 98.7%; with 786-0 renal (100 µM), -3.71% (active). For the same compound, the growth in the experiment with COLO 205 colon (10 µM) is 110%; in the experiment with COLO 205 colon (100 µM), -69.1% (active); in the experiment with DU-145 prostate (10 µM), 107%; with DU-145 prostate (100 µM), 9.68% (active); with K-562 leukemia (10 µM), 102%; in the experiment on K-562 leukemia (100 µM), -13.7% (active). The growth is 124% in the experiment with MALME-3M melanoma (10 µM); -76.9% (active) in the experiment with MALME-3M melanoma (100 µM); 104% in the experiment with MDA-MB-231 breast (10 µM); -35.8% (active) in the experiment with MDA-MB-231 breast (100 µM); 114% in the experiment on RXF 393 renal (10 µM); -15.7% (active) in the experiment with RXF 393 renal (100 µM). Besides, the growth in the experiment with SF-268 CNS (10 µM) is 101%; in the experiment with SF-268 CNS (100 µM), 0.593% (active); with SF-295 CNS (10 µM), 97.3%; in the experiment on SF-295 CNS (100 µM), 1.68% (active); in the experiment with SF-539 CNS (10 µM), 104%; with SF-539 CNS (100 µM), -61.6% (active). Moreover, the growth in the experiment on UACC-257 melanoma (10 µM) is 87.7%; in the experiment with UACC-257 melanoma (100 µM), 40.5%; in the experiment on M14 melanoma (10 µM), 92.6%; with M14 melanoma (100 µM), -49.6% (active).
As for `CCC(=O)OC1CCn2c1nc1c2C(=O)C(C)=C(N2CC2)C1=O` (centres undefined), the growth in the experiment on NCI-H23 lung (10 µM unless noted) was -28.5% (active); in the experiment with NCI-H226 lung (10 µM unless noted), -23% (active); in the experiment on NCI-H322M lung (10 µM unless noted) it was -5.88% (active); in the experiment on HOP-62 NSCLC (10 µM unless noted) it was -29.4% (active); in the experiment with NCI-H460 lung (10 µM unless noted), -23.6% (active); in the experiment on HOP-92 NSCLC (10 µM), 80.9%. The growth in the experiment with NCI-H522 lung (10 µM unless noted) was -43% (active); in the experiment on A549/ATCC NSCLC (10 µM unless noted), 2.51% (active); in the experiment with 786-0 renal (10 µM unless noted), -16.5% (active); in the experiment on COLO 205 colon (10 µM unless noted) it was -74.3% (active); in the experiment with K-562 leukemia (10 µM unless noted) it was 9.08% (active); in the experiment on MALME-3M melanoma (10 µM unless noted), -60.4% (active). The growth was 71.7% with MDA-MB-231 breast (10 µM unless noted); -79.8% (active) in the experiment on RXF 393 renal (10 µM unless noted); 7.54% (active) with SF-268 CNS (10 µM unless noted); 2.01% (active) with SF-295 CNS (10 µM unless noted); -33.6% (active) in the experiment with SF-539 CNS (10 µM unless noted); -55.7% (active) with UACC-257 melanoma (10 µM unless noted). Further, the growth with M14 melanoma (10 µM unless noted) is -58.1% (active).
On to `C[C@]12CC[C@H](O)CC1=CC[C@@H]1[C@@H]2CC[C@]2(C)C(=O)CC[C@@H]12`, for which the growth with NCI-H23 lung (10 µM unless noted) is 96%; with NCI-H226 lung (10 µM unless noted) it was 102%; with NCI-H322M lung (10 µM unless noted), 91%; in the experiment on HOP-62 NSCLC (10 µM unless noted), 96.4%; in the experiment with NCI-H460 lung (10 µM unless noted), 108%; with NCI-H522 lung (10 µM unless noted) it was 48%. For the same compound, the growth in the experiment with A549/ATCC NSCLC (10 µM unless noted) was 106%; with 786-0 renal (10 µM unless noted), 92.6%; in the experiment on COLO 205 colon (10 µM unless noted), 93.4%; with DU-145 prostate (10 µM unless noted) it was 122%; in the experiment on K-562 leukemia (10 µM unless noted), 80.5%; in the experiment with MALME-3M melanoma (10 µM unless noted), 80.9%. Also, the growth with MDA-MB-231 breast (10 µM unless noted) was 106%; in the experiment on RXF 393 renal (10 µM unless noted), 110%; with SF-268 CNS (10 µM unless noted), 106%; with SF-295 CNS (10 µM unless noted) it was 102%; in the experiment on SF-539 CNS (10 µM unless noted) it was 100%; with UACC-257 melanoma (10 µM unless noted), 102%. The growth with M14 melanoma (10 µM unless noted) was 101%.
Take `Oc1cccc2cccnc12`: the growth with NCI-H23 lung (10 µM unless noted) was 102% and 109% and 104%; in the experiment on NCI-H226 lung (10 µM unless noted) it was 94.5% and 98.1% and 98.6%; with NCI-H322M lung (10 µM unless noted), 104% and 111% and 95.5%; with HOP-62 NSCLC (10 µM unless noted), 94.7% and 98.3% and 104%; in the experiment on NCI-H460 lung (10 µM unless noted), 83.7% and 104% and 102%; in the experiment with HOP-92 NSCLC (10 µM), 89.1%. Moreover, the growth in the experiment on NCI-H522 lung (10 µM unless noted) was 10.8% and 103%; in the experiment with A549/ATCC NSCLC (10 µM unless noted), 100% and 105% and 111%; in the experiment with 786-0 renal (10 µM unless noted), 106% and 105%; in the experiment on COLO 205 colon (10 µM unless noted), 65% and 105% and 102%; with DU-145 prostate (10 µM unless noted) it was 82% and 108% and 111%; in the experiment on K-562 leukemia (10 µM unless noted), 44.2% and 106% and 102%. Also, the growth was 96.3% and 98.2% in the experiment on MALME-3M melanoma (10 µM unless noted); 92.9% and 109% and 101% with MDA-MB-231 breast (10 µM unless noted); 95.7% and 104% and 112% with RXF 393 renal (10 µM unless noted); 80% and 101% with SF-268 CNS (10 µM unless noted); 99.7% and 108% and 115% with SF-295 CNS (10 µM unless noted); 113% and 90.2% in the experiment with SF-539 CNS (10 µM unless noted). Also, the growth with UACC-257 melanoma (10 µM unless noted) was 80.1% and 98.6% and 111%; in the experiment on M14 melanoma (10 µM unless noted), 76% and 102% and 94.3%.
On to `CN1CCN(c2ccc([N+](=O)[O-])c3no[n+]([O-])c23)CC1`, for which the growth in the experiment on NCI-H23 lung (10 µM unless noted) was -24.1% (active); in the experiment on NCI-H226 lung (10 µM unless noted), -71.9% (active); with NCI-H322M lung (10 µM unless noted), -24.2% (active); in the experiment with HOP-62 NSCLC (10 µM unless noted) it was -98.3% (active); with NCI-H460 lung (10 µM unless noted) it was -61.4% (active); in the experiment on HOP-92 NSCLC (10 µM), -23.1% (active). Moreover, the growth in the experiment with NCI-H522 lung (10 µM unless noted) is -92.1% (active); in the experiment with A549/ATCC NSCLC (10 µM unless noted) it was -48.7% (active); in the experiment on 786-0 renal (10 µM unless noted), -78.6% (active); with COLO 205 colon (10 µM unless noted), -83.3% (active); with DU-145 prostate (10 µM unless noted), -27.4% (active); in the experiment on K-562 leukemia (10 µM unless noted), -18.4% (active). The growth was -78.8% (active) with MALME-3M melanoma (10 µM unless noted); -32.1% (active) in the experiment with MDA-MB-231 breast (10 µM unless noted); -92.8% (active) in the experiment on RXF 393 renal (10 µM unless noted); -41.4% (active) in the experiment on SF-268 CNS (10 µM unless noted); -52% (active) in the experiment on SF-295 CNS (10 µM unless noted); -95.6% (active) with UACC-257 melanoma (10 µM unless noted). Further, the growth in the experiment on M14 melanoma (10 µM unless noted) was -65.2% (active).
In the case of `NCCc1ccc(OCc2ccccc2)c(OCc2ccccc2)c1`, the growth in the experiment on NCI-H23 lung (10 µM unless noted) is 87.6%; in the experiment with NCI-H226 lung (10 µM unless noted), 103%; in the experiment with NCI-H322M lung (10 µM unless noted) it was 85.4%; with HOP-62 NSCLC (10 µM unless noted), 87.3%; in the experiment on NCI-H460 lung (10 µM unless noted), 60.6%; in the experiment on HOP-92 NSCLC (10 µM), -2.74% (active). Moreover, the growth is 84.2% with 786-0 renal (10 µM unless noted); 13.5% with COLO 205 colon (10 µM unless noted); 97.3% in the experiment on DU-145 prostate (10 µM unless noted); 30.8% in the experiment with K-562 leukemia (10 µM unless noted); 106% in the experiment on MALME-3M melanoma (10 µM unless noted); 79.2% in the experiment with MDA-MB-231 breast (10 µM unless noted). For the same compound, the growth in the experiment with RXF 393 renal (10 µM unless noted) is 62.2%; in the experiment with SF-268 CNS (10 µM unless noted), 89.2%; in the experiment with SF-295 CNS (10 µM unless noted), 97.1%; in the experiment on SF-539 CNS (10 µM unless noted), 93.1%; in the experiment on M14 melanoma (10 µM unless noted) it was 102%.

The values are drawn from PubChem BioAssay (NCI).
